# From PubChem BioAssay
# The list is not random: actives were taken first. Their share in the collection is about 2.6%.
# Cruzain inh Det – cruzain (T. cruzi) inhibition with detergent; P25779; purified cruzain, Z-FR-AMC fluorescence, 0.01% Triton; Potency, µM, for inactives: max response, negative = inhibition, usual class: inhibitors; 200,000 tested, 0.43% active; AID 1478;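 further: plate controls were neutral wells for no effect and buffer without enzyme for full effect; nearly all actives have a fitted effect of over 40% in size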
# Target sequence (P25779 123-467 limits assumed): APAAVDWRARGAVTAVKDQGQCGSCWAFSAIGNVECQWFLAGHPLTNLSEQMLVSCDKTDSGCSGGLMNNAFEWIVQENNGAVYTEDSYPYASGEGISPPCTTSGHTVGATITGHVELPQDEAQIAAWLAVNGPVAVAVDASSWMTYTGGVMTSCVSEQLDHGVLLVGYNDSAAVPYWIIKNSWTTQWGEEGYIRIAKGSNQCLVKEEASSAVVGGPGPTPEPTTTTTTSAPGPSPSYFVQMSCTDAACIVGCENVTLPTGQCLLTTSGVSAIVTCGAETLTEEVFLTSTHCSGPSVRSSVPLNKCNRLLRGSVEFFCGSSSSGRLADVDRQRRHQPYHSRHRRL
#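 Cysteine protease activity tested under reducing, mildly acidic conditions (100 mM sodium acetate pH 5.5, 5 mM DTT) plus 0.01% Triton X-100. Cruzain 1.5 nM; substrate Z-FR-AMC 2 uM; 15 min compound preincubation at room temperature.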
# Cruzain inh noDet – cruzain (T. cruzi) inhibition without detergent; 200,000 tested, 2.3% active; Potency, µM, without a hit: max response, negative = inhibition, actives largely listed as inhibitors; AID 1476; purified cruzain, Z-FR-AMC fluorescence, no detergent; P25779;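 further: plate controls were enzyme without inhibitor for no effect and buffer without enzyme for full effect; nearly all actives have a fitted effect of over 40% in size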
#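 Purified cruzain at 1.5 nM, pre-incubated 15 min with compound at room temperature in 100 mM sodium acetate pH 5.5, 5 mM DTT, 0.00005% Triton X-100. Reaction started with 2 uM Z-FR-AMC; AMC fluorescence increase over 60 s gives rate.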
# Numbers without * were called inactive; u = inconclusive. The call rests on the fitted dose curve; in most records, active means well fitted curve in the direction sought with a large enough effect; inconclusive means small, poorly fitted or top-dose-only effect, or another doubt; inactive means no such curve, though single readings can be large; an effect the other way counts as inactive or inconclusive. Potency means the concentration at half of the fitted maximal effect.
SMILES,Cruzain inh Det,Cruzain inh noDet
Cc1ccc(-c2csc3nnc(SCC(=O)N4CCN(Cc5ccccc5)CC4)n23)cc1,-6%,20µM*
Cc1cccc(OCc2nnc(SCC(=O)Nc3ccc(C)cc3C)o2)c1,-2%,6%
CCOc1ccccc1NC(=O)CCc1c(C)nc2cc(-c3ccccc3)nn2c1C,2%,-1%
CCOc1ccccc1-c1nc(-c2ccc(NC(=O)Cc3ccc(OC)cc3)cc2)no1,1%,7.9µM*
Cc1ccc(-n2c(=O)c3cccnc3n2CC(=O)Nc2cccc(C)c2C)cc1,-1%,-7%
COc1ccc(-n2cc(C(=O)NCc3ccccc3)c3ccccc3c2=O)cc1,-11%,3%
Cn1c(C(=O)Nc2ccc3c(c2)OCO3)cc2sccc21,-6%,25µM*
O=c1c2c3c(sc2n(Cc2cc(=O)n4ccccc4n2)c(=O)n1-c1ccccc1)CCC3,-2%,8%
CC(NC(=O)Cc1ccccc1)c1nc2ccccc2[nH]1 (configuration not stated),1%,-22%
CCN1CCN(c2cc(C)c3cc(NC(=O)c4cc(Br)ccc4Cl)ccc3n2)CC1,-16%,-4%
CCOc1ccc(Br)cc1S(=O)(=O)Nc1cccc(-c2ccc(OC)nn2)c1,-6%,26%
COc1ccc(S(=O)(=O)c2c(C(=O)c3ccc(C)c(C)c3)cnc3ccc(C)cc23)cc1,-5%,13µM*
Cc1ccccc1Nc1nc(-c2sc(NC(=O)c3ccc([N+](=O)[O-])cc3)nc2C)cs1,6%,10µM*
CNc1ncnc2c1ncn2[C@H]1C[C@H](OP(=O)(O)O)[C@@H](COP(=O)(O)O)O1,-2%,6%
CC(C)c1ccc(N2C(=O)CS(=O)(=O)C23C(=O)N(Cc2cccc(F)c2)c2ccccc23)cc1 (configuration not stated),-3%,2.5µM*
O=C1OCCN1C(=O)[C@H]1[C@H](c2ccc(F)cc2)C(c2ccc(F)cc2)=NN1c1ccccc1,-4%,u
COc1cccc(NC(=O)c2sc3nc(C)c(C(=O)Nc4ccc(C)cc4C)c(-c4ccc(Br)cc4)c3c2N)c1,-2%,-4%
CCC(C(=O)NCCc1ccccc1)n1nc(C)n2c(cc3sccc32)c1=O (configuration not stated),-2%,0%
CC(C)NC(=O)CN1C(=O)CCn2nc(-c3cn(C)c4ccccc34)cc21,0%,-5%
CCOc1ccccc1NC(=O)c1c(NCc2ccc(C)o2)sc2c1CCCCC2,-7%,-12%
Cc1cccn2c(=O)c3cc(C(=O)N4CCN(C(=O)c5ccco5)CC4)n(C)c3nc12,-5%,-3%
Cc1ccc(-c2csc(NC(=S)NC(=O)c3cc4ccccc4o3)n2)cc1,0%,6.3µM*
CCc1nnc(NC(=O)CN2C(=O)/C(=C/c3cc(OC)c(OC)c(OC)c3)SC2=S)s1,u,9%
COc1cccc(OC)c1C(=O)NC(=S)Nc1ccc2c(c1)C(=O)N(C)C2=O,-3%,-2%
c1ccc(Nc2nc3ccccc3[nH]2)nc1,25µM*,10µM*
SMILES,Cruzain inh Det,Cruzain inh noDet
CC(C)c1ccc2c(c1)-c1ccccc1S(=O)(=O)N2CC(=O)N1CCCCC1,0%,-5%
O=C(COc1ccccc1)NC1CCCCC1,-2%,2%
COc1cc(/C=C(\C#N)c2nc3ccccc3[nH]2)cc(Cl)c1OCc1ccccc1Cl,0%,10µM*
Cc1ccc(CNC(=O)C(C)n2nc(C)c3sc4ccccc4c3c2=O)cc1 (configuration not stated),-5%,4µM*
O=C(CN1C=NS(=O)(=O)c2ccccc21)Nc1ccccc1F,1%,4%
COC(=O)c1c(NC(=O)c2c(OC)cccc2OC)sc2c1CCCC2,-3%,6%
CCc1ccc(-c2c(C)sc(NC(=O)C3CCC3)c2C#N)cc1,0%,16µM*
Cc1ccc2cc(C#N)c(SCC(=O)NNC(=O)Cc3ccccc3)nc2c1,-3%,10µM*
Cc1cc(C)nc(SCCc2cccc[n+]2C)n1,2%,2%
O=C(COC(=O)CCSc1ccccc1)Nc1ccc(F)cc1Cl,u,-12%
Cc1ccc(-n2ncc(C(=O)N3CCCCC3)c2C2CCN(C(=O)OC(C)(C)C)CC2)c(C)c1,-2%,u
COc1ccc(CNC(=O)C2CCN(S(=O)(=O)c3c(C)noc3/C=C/c3cccs3)CC2)cc1,-4%,13%
COc1ccc(N2C(=O)/C(=C/c3ccc([N+](=O)[O-])cc3)C=C2c2ccccc2)cc1,-4%,16µM*
Cn1c(=O)c(-c2ccccc2)nn2c3ccccc3nc12,2%,-19%
COC(=O)c1oc2ccc(Br)cc2c1NC(=O)c1ccccc1,2%,13µM*
Cc1c(Cc2ccc3c(c2)OCO3)sc(NC(=O)c2ccccc2)c1C(N)=O,-3%,25µM*
C=C1C[C@@]23CC4C5[C@@]6(C)C[C@H](O)C[C@@]57C2[C@H](O)[C@@H]1[C@H](O)[C@H]3[C@H]7N4C6,0%,-1%
Cc1ccc(C(=O)Nn2c(O)c(C=C3N=c4ccccc4=N3)sc2=S)cc1,-3%,0%
O=C(NCCc1nc2ccccc2n1Cc1ccc(Cl)cc1)c1ccccc1,6.3µM*,17%
CCOC(=O)c1sc2cccc(F)c2c1S(=O)(=O)N1CCN(c2cccc(Cl)c2)CC1,0%,u
COc1ccc(C(=O)N2CCCCC2CCN2CCOCC2)cc1 (configuration not stated),1%,-12%
Cc1ccc(CNc2ncnc3c2c(-c2ccccc2)cn3-c2ccccc2)cc1,-1%,-7%
O=C1C=CC2=C3c4cc(O)c(O)cc4C[C@@]3(O)COC2=C1,-1%,-10%
COc1cc(C(=O)ON=C2C=C(C)C(=O)C(C)=C2)cc(OC)c1OC,3.5µM*,u
Cc1cccc(OCCCn2c(CCNC(=O)C(C)C)nc3ccccc32)c1,-2%,16%
SMILES,Cruzain inh Det,Cruzain inh noDet
CCCCNC(=O)c1nn(-c2ccc(C)cc2)c(=O)c2c1c1ccccc1n2C,-1%,10%
COc1ccc(N2CCN(Cc3cc(=O)oc4ccc(C)cc34)CC2)cc1,0%,u
COc1ccc(CNC(=O)C2CCCN(C(=O)N3CCOc4ccccc43)C2)cc1 (configuration not stated),1%,4%
Cc1cc(C(=O)NCC(=O)OC(C(=O)Nc2cc(C(F)(F)F)ccc2Cl)c2ccccc2)ccc1[N+](=O)[O-] (configuration not stated),4.5µM*,32µM*
Cc1ccc(Cl)cc1NC(=O)N1CCC2(CC1)Oc1ccccc1C(=O)N2Cc1ccccc1F,-3%,-2%
OC(CN1CCNCC1)Cn1c2ccc(Br)cc2c2cc(Br)ccc21 (configuration not stated),-9%,-2%
CC(/C=N\N1CCN(c2ccc(Cl)cc2)CC1)=C\c1ccccc1,-6%,7.9µM*
CCc1ccccc1NC(=O)Cc1c(C(=O)O)[nH]c2ccc(Cl)cc12,1%,-3%
Cc1ccc(NC(=O)CN2CCN(c3ccccc3F)CC2)cc1F,-4%,6%
COc1ccc(NCc2cc3cc4c(cc3n(CC(=O)Nc3cc(C)cc(C)c3)c2=O)OCO4)cc1,-5%,u
Cc1ccc(-n2nnc(-c3nsc(NC(=O)c4ccccc4C)n3)c2C)cc1Cl,-2%,-5%
COc1cc(Cl)c(C)cc1NC(=O)c1cnn(-c2ccc(F)cc2F)c1C1CCN(C(=O)OC(C)(C)C)CC1,-9%,-25%
CC(=O)c1ccc(N2CCN(S(=O)(=O)c3ccc4[nH]c5c(c4c3)CCCCC5)CC2)cc1,-6%,10µM*
Cc1cc(NS(=O)(=O)c2ccc(NC(=O)Cc3cccs3)cc2)no1,0%,2%
